Laboratory results taken from PubChem BioAssay AID493168 (National Center for Advancing Translational Sciences (NCATS), 2011).
Records with an inconclusive call do not appear. Activity calls are given as the source filed them. Calls come from the whole dose curve; as a rule, active = well fitted inhibition curve with a large enough effect; inconclusive = small, poorly fitted or top-dose-only effect, or effect the other way; inactive = flat fitted curve, though single readings scatter.

Target: Ubiquitin carboxyl-terminal hydrolase 2 (Homo sapiens) (UniProt O75604)
Experiment: Confirmation Assay for Inhibitors of Ubiquitin-specific Protease USP2a Using CHOP2 as the Reporter; note: nearly all actives have a fitted effect of over 55% in size;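 for activity change, negative = inhibition: plate controls were DMSO wells for no effect and full inhibition by NEM control for full effect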
Settings: USP2 core, Ub-CHOP2 coupled reporter fluorescence; series mostly up to 38.3 µM; activity change, negative = inhibition: at the top concentration
Summary of the method: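 USP2 core (10 nM final) was preincubated with compound for 30 min at RT in Tris-HCl pH 8.0, CaCl2, beta-mercaptoethanol, CHAPS. Ub-CHOP2 and reporter substrate (25 nM final each) were added, and fluorescence (Ex 485/Em 531 nm) was read after 60 min.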
Potency is the fitted concentration of half-maximal effect.

Ubiquitin carboxyl-terminal hydrolase 2 (Homo sapiens), sequence (O75604 whole entry, looked up): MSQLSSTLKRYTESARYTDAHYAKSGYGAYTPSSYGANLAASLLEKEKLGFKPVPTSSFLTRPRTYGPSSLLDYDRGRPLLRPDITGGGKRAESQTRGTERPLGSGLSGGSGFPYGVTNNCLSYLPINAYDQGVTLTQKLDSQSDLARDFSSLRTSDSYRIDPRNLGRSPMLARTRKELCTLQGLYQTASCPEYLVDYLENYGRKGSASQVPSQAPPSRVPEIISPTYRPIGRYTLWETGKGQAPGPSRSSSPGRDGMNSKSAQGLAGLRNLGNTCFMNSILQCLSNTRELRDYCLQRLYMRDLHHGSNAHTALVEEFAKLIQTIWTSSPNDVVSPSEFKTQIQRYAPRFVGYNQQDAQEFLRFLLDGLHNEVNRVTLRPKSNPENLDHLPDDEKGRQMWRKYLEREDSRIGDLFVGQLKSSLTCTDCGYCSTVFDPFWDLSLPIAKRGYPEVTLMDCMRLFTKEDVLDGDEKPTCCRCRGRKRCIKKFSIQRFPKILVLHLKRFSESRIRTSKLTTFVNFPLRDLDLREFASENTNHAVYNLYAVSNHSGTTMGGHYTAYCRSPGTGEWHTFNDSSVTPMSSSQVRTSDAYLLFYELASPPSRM

Activity change, negative = inhibition, inactive:
COc1ccc(-c2nc(Cn3c(SCc4ccc(F)cc4)nc4ccncc43)c(C)o2)cc1OC -0.811%
Cc1cc(C(=O)CSc2nnc(Nc3ccccc3F)s2)c(C)n1CC1CCCO1 (centres undefined) -1.04%
CCCCCc1ccc(OCCOCCn2c[n+](C)c3ccccc32)c(CCCCC)c1 -16.2%
Cc1cc(C(=O)Nc2ccccc2N2CCOCC2)c2ccccc2n1 1.25%
COc1ccc(-c2noc(CSc3nnc(Cc4ccccc4)n3-c3ccc(Cl)cc3)n2)cc1 1.21%
CCC1SC2=NC(C)=C(C(=O)OCCOC)C(c3ccc(C(=O)OC)cc3)N2C1=O (centres undefined) -0.977%
Cc1nc(N(C)C)c2sc(=S)n(C)c2n1 0.888%
CN(C)c1ccc(NC(=O)CSCc2nc3c(nnn3Cc3ccc(F)cc3)c(=O)[nH]2)cc1 1.9%
O=[N+]([O-])c1ccc(Sc2nnnn2-c2ccccc2)c(Cl)c1 0.576%
CCOc1cc(N2CCOCC2)c(OCC)cc1NC(=O)Cc1cn2ccsc2n1 -2.39%
O=C(CSc1nccc(=O)[nH]1)N1N=C2/C(=C/c3ccco3)CCCC2C1c1ccco1 (centres undefined) -19.1%
O=C(NC1CCCC1)C1C2C=CC(C2)C1C(=O)N1CCOCC1 (centres undefined) 4.55%
CCC(C)NC(=O)C1CN(S(=O)(=O)c2ccccc2)CCN1S(=O)(=O)c1ccccc1 (centres undefined) 3.46%
C[C@H](CO)N1C[C@H](C)[C@@H](CN(C)S(=O)(=O)c2cccs2)Oc2c(NC(=O)Nc3ccc4c(c3)OCO4)cccc2C1=O 1.42%
COc1ccc(N(C(=O)C(C)C)S(=O)(=O)c2ccc(Cl)cc2)cc1 0.439%
COCCn1c(CN(Cc2ccccc2)Cc2ccccc2)nc2c1c(=O)n(C)c(=O)n2C 3.16%
CC(C)(C)c1cc(Br)ccc1OCC(=O)Nc1ncn[nH]1 1.94%
Cn1c2ccccc2c2nnc(SC3CCOC3=O)nc21 (centres undefined) 1.63%
O=C(NNC(=O)c1cc2ccccc2cc1O)Nc1ccccc1F -0.819%
O=C(N/C(=C/c1cccnc1)C(=O)N1CCOCC1)c1ccco1 4.27%
O=C(C[n+]1cccc(C(=O)N/N=C/c2ccc(Br)cc2)c1)c1ccccc1 -1.53%
COc1cc(/C=C/[N+](=O)[O-])ccc1OCc1cccc(C(=O)O)c1 -1.64%
COc1cc2c(C(=O)N3CCN(c4cccc(Cl)c4)CC3)cn(CC(C)C)c(=O)c2cc1OC -2.06%
CC1=NN(C(=O)c2csc(C)c2C)C(O)(C(F)(F)F)C1 (centres undefined) 7.72%
O=C(O)c1cccc(S(=O)(=O)NNc2ccccc2C(F)(F)F)c1 1.51%
Cc1cc(NC(=O)c2cccc(S(=O)(=O)N(C)C)c2)n(-c2ccccn2)n1 -1.59%
CCOc1ccc(Cn2c(=O)sc3ccccc32)cc1OC -0.436%
O=C(O)CC1(CC(=O)Nc2ccc3ccccc3c2)CCCCC1 4.41%
C=CCn1c(N)c(C(=O)NCc2cccnc2)sc1=S -0.483%
Oc1ccccc1/C=N/Nc1ncc(Br)cn1 -2.24%
CCOC(=O)CCCNC(=O)COC(=O)c1cccc(C)c1O -4.65%
COC(=O)c1[nH]c(=O)c2ccccc2c1OCc1ccccc1 -3.77%
CCOC(=O)N1CCN(S(=O)(=O)c2ccc(C)cc2)C1c1ccc(OC)cc1 (centres undefined) -1.44%
COc1cc(OC)cc(-c2c(C#Cc3ccsc3)c3cc(-c4ccc(OC)c(OC)c4)ccc3n2C)c1 -2.57%
Cc1c(C(=O)Nc2ccc3c4c(cccc24)CC3)cccc1[N+](=O)[O-] 1.37%
CCN(CC(=O)Nc1ccc(NC(C)=O)cc1)C(=O)c1ccc(N2CCC(C)CC2)c([N+](=O)[O-])c1 -5.18%

Potency, active:
CCCCCCCCCCOC(=O)Cn1c(COc2ccc(Cl)cc2)[n+](C)c2ccccc21 18.5 µM
CCOc1cc(/C=C2\C(=O)N(c3nc(-c4ccc(Br)cc4)cs3)N=C2c2ccccc2)ccc1O 4.65 µM
COc1cc(C(=O)OC2CCCCC2=O)cc(OC)c1C (centres undefined) 11.7 µM
